Sampled rows, rich in hits. Any-hit rate of the full collection: about 1.8%.
PolyA inh = yeast polyadenylation inhibition. AID 1875. S. cerevisiae SKY197-pL101 polyadenylation reporter, beta-gal luminescence; efflux-impaired pdr1/pdr3 knockout yeast; score 100 = 6 SD above DMSO. activity score, % at 12 µM. 0.02% of 300,000 active;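 active = lowest replicate activity score at least 50, where 100 means six control SD above control mean; inconclusive = lowest score under 50 but half or more replicates reach 50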;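 note: yeast exposed to compound for 9 h at 30 °C; higher score means more reporter readthrough which indicates perturbed polyadenylation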
NALP1 yeast inh = inhibitors of NALP1 inflammasome in yeast; 0.61% of 280,000 active; S. cerevisiae NALP1/ASC/caspase-1 growth, X-gal OD620, 72 h; inhibition, % at 10 µM; in the data active = inhibition mostly above about 24%, no sharp cut-off; inactive = mostly below about 32%
NALP3 yeast inh = blocks the NALP3 inflammasome reconstituted in yeast. Yeast reconstituted NLRP3/ASC/caspase-1, beta-gal luminescence, 24 h. 0.39% of 330,000 active. inhibition, % at 10 µM;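 active = inhibition of 50% or more; inactive = inhibition below 50%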
SUMO Mot1 rescue = blocks SUMOylation pathway, rescuing yeast Mot1-301 growth; S. cerevisiae Mot1-301 growth rescue, ATP luminescence, 38.5C; percent above DMSO median, 100 means doubled; growth rescue, % at 18.8 µM; 1% of 320,000 active;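 active = every valid replicate shows activation above 250% relative to neutral control wells; inactive = the rest, any valid replicate at or below 250%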
Yeast Mot1 SUMO = yeast SUMO pathway inhibition in dose response; shares compounds with SUMO Mot1 rescue; S. cerevisiae Mot1-301 galactose growth, ATP luminescence, 24 h; -100 = growth of slx-deleted rescue strain; growth activity, percent, % at 42 µM; 2,300 tested, under 10 active; AID 493004;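 active = Signal drops as the depositor expects, and the fitted half-maximal dose is no more than ten times the top valid tested dose; inconclusive = Poor fit, or a flat curve whose signal drops by 30% to 70%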;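 note: more negative values mean stronger growth rescue toward the control strain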
Hits are given with their value; . = inactive; ? = inconclusive; / = no result shown; + = active, no number.

SMILES	PolyA inh	NALP1 yeast inh	NALP3 yeast inh	SUMO Mot1 rescue	Yeast Mot1 SUMO
COC(=O)Cn1c(=NC(=O)c2ccc(S(=O)(=O)N3CCOCC3)cc2)sc2cc(S(N)(=O)=O)ccc21	.	.	.	.	/
CC(=O)Nc1ccccc1C(=O)C(=O)Nc1ccc(C(=O)NCC2CCCO2)cc1 (stereo unspecified)	.	.	.	917	.
O=C(CSc1ccccc1)Nc1cc(S(=O)(=O)N2CCOCC2)ccc1N1CCOCC1	.	.	.	.	/
CC1CCN(CCCCOc2ccc(F)cc2)CC1	.	.	.	548	.
CC1(C)CC(=O)C(CC2CCCCC2=O)C(=O)C1 (stereo unspecified)	.	.	.	575	.
COCCn1c(=NC(=O)c2ccc(S(=O)(=O)N3CCOCC3)cc2)sc2cc(S(N)(=O)=O)ccc21	.	.	.	552	.
CC1CCN(CCCOc2ccc(OCc3ccccc3)cc2)CC1	.	.	.	551	.
Cn1c(COc2ccc(C(=O)O)cc2)nc2ccccc21	.	.	.	.	/
O=C(O)c1ccc(/C=N/NC(=O)c2cc(-c3ccc4c5c(cccc35)CC4)n[nH]2)cc1	.	.	.	+	.
O=C(CN1C2=NCCN2c2ccccc21)c1ccco1	.	.	.	.	/
CCC(C)(C)C1CCC2(CC1)NC(=S)N(c1ccccc1)N2 (stereo unspecified)	.	.	.	.	/
COc1ccc(-c2[nH]ncc2CN2CCC(N3CCSCC3)CC2)c(F)c1	.	.	.	.	/
COc1ccc(C(=O)Nc2ccccc2C(=O)NCCN2CCOCC2)cc1OC	.	.	.	424	.
O=C(NNC(=O)C1[C@H]2CCCC[C@@H]12)c1ccc(=O)oc1 (stereo partly specified)	.	.	.	.	/
Cc1ccc(N2C(=O)c3cccc4c(N5CCN(C)CC5)ccc(c34)C2=O)c2cccnc12	.	.	.	702	.
N#CC(C#N)=C1C=CC=CN1/C(=C\c1ccccc1Cl)C(=O)c1ccccc1	/	.	/	600	.
O=C(O)CC(C(=O)NCc1ccccc1)C1CCCO1 (stereo unspecified)	.	.	.	.	/
CCCCC(=O)Nc1cc(OC)c(NC(=O)C2CCCCC2)cc1OC	.	.	.	711	.
CCOC(=O)c1oc2c(c1C)C(=O)CCC2	.	.	.	934	.
Cc1ccc(S(=O)(=O)N2[C@@H](c3ccccc3)C(C(=O)O)=CC[C@H]2c2ccc(Cl)cc2)cc1	/	/	.	377	.
CC1CCCCC1NC(=O)/C(C#N)=C/c1ccc(F)c(F)c1 (stereo unspecified)	.	.	.	.	/
COc1ccccc1/C=C/C(=O)c1c2c(c(C)[nH]c1=O)CCCC2	/	.	.	.	.
N#CC1=C(SCC(N)=O)NC(=O)CC1c1ccccc1Cl (stereo unspecified)	.	.	.	613	.
O=C(NN1C(=O)c2cc(Br)ccc2NC1c1ccccc1Cl)c1ccncc1 (stereo unspecified)	.	.	.	.	/
CC(C)c1ccc(NC2CCCN(C(=O)CCN3CCCO3)C2)cc1 (stereo unspecified)	.	.	.	.	/
SMILES	PolyA inh	NALP1 yeast inh	NALP3 yeast inh	SUMO Mot1 rescue	Yeast Mot1 SUMO
CCCn1c(SCC(=O)Nc2ccc3c(c2)OCCO3)n[nH]c1=O	/	/	.	/	/
Cc1cc(NC(=O)c2ccccc2F)n(C(C)(C)C)n1	.	.	.	+	.
CCCn1nnc(NC(=S)NC(=O)Cc2ccccc2)n1	.	.	.	.	/
CS(=O)(=O)N(Cc1ccccc1)c1ccc(C(=O)N2CCc3ccccc3C2)cc1	.	.	.	.	/
CCC(=O)N(Cc1cc(=O)[nH]c2ccccc12)c1ccc(C)cc1C	.	.	.	.	/
Cc1ccc(C(C)C)c(OCCCN2CCc3ccccc3C2)c1	.	.	.	.	/
O=C(Nc1ccc([N+](=O)[O-])cn1)c1ccc2c(c1)OCO2	.	.	.	605	.
O=c1cc(COc2ncnc3ccccc23)nc2sccn12	.	.	.	543	.
CC(C)CCn1c(C(C)O)nc2ccccc21 (stereo unspecified)	/	.	.	433	.
C=CCC1(CC=C)CCCN1C(=O)c1cc(COc2ccccc2SC)on1	.	.	.	.	/
Cn1c(SCC(=O)N/N=C/c2ccc([N+](=O)[O-])s2)nnc1-c1ccc(Cl)cc1	.	.	.	958	.
c1ccc(OCc2noc(CN3CC[C@@H]4CCCC[C@H]4C3)n2)cc1	.	.	.	.	/
CCCn1c(NCc2cc(OC)ccc2OC)nc2ccccc21	.	.	.	.	/
COc1ccccc1/C=C/C(=O)c1ccccc1	.	.	/	.	/
O=C1CCCC2=C1C(c1ccncc1)c1c(nc(SCc3ccccc3Cl)[nH]c1=O)N2 (stereo unspecified)	/	.	.	682	.
O=C(CNC(=O)c1ccc(Br)o1)Nc1cccc(-c2cnc3ccccc3n2)c1	.	.	.	.	/
CCc1ccc(S(=O)(=O)Nc2ccc(-c3nc4cccnc4s3)cc2)s1	.	.	.	.	/
O=C(c1cc2ccccc2o1)N1CCCC1	.	.	.	+	.
CC(C)(C)C(=O)NC1(C(F)(F)F)NC(=O)N(c2ccccc2F)C1=O (stereo unspecified)	.	/	.	483	.
Cn1c(N/N=C/c2cc3ccccc3nc2Cl)nc2ccccc21	.	.	.	.	/
O=C(Cn1c(=O)sc2ccccc21)NCc1ccco1	.	.	.	.	/
COc1cccc(Nc2nc(C)nc3c2oc2ccccc23)c1	.	.	.	451	.
COc1cccc(NC(=S)N2c3ccccc3CC2C)c1 (stereo unspecified)	.	.	.	.	/
O=C(NCc1csc(-c2cccs2)n1)Nc1ccc(F)cc1F	.	.	.	438	.
COCc1nnc(NC(=O)CC(C)C)s1	.	.	.	644	.
SMILES	PolyA inh	NALP1 yeast inh	NALP3 yeast inh	SUMO Mot1 rescue	Yeast Mot1 SUMO
COc1ccc(C(=O)Nc2ccc3c(c2)nc(CCNC(C)=O)n3C)cc1	.	.	.	.	/
CC1(c2ccccc2Br)NC(=O)N(CC(=O)Nc2ccc(S(N)(=O)=O)cc2)C1=O (stereo unspecified)	.	.	.	.	/
COc1ccccc1NC(=S)N(Cc1ccco1)Cc1cc2cccc(C)c2[nH]c1=O	.	.	.	387	.
COc1ccc(NC(=S)NC(=O)C2CCC2)cc1	.	.	.	555	.
O=C(CN1CCN(S(=O)(=O)c2ccccc2F)CC1)Nc1ccnn1C1CCCC1	/	/	.	.	/
COc1cc(NC(C)CCc2ccccc2)cc(OC)c1OC (stereo unspecified)	.	.	.	.	/
Cc1ccc(N/C=C(\C#N)c2ccc(OCCCF)cc2)cc1	.	.	.	724	.
O=C(Cc1ccccc1)NCC(=O)N/N=C/c1cccnc1	.	/	.	.	/
COCCNC(=O)C(c1cccs1)N(CCc1ccccc1)C(=O)Cn1nnc2ccccc21 (stereo unspecified)	.	.	.	.	/
O=C1NC(Cc2c[nH]c3ccccc23)C(=O)N1Cc1ccc(CN2C(=O)NC(Cc3c[nH]c4ccccc34)C2=O)cc1 (stereo unspecified)	.	.	.	572	.

High-throughput results: PubChem, several laboratories
